# In publication PMC7862700, “An all-to-all approach to the identification of sequence-specific readers for epigenetic DNA modifications on cytosine”:
# Key:
# Experiment in all cases: DAPPL (digital affinity profiling via proximity ligation, sequencing); 10 mM Tris-HCl pH 7.5, 50 mM NaCl, 1 mM DTT, 4% glycerol, room temperature, 30 min; GST-TFs on glutathione beads, 16-mer random dsDNA library, 0.1% formaldehyde crosslink after washing; high values mean tight binding
# FEV = biological target: T1, FEV (Homo sapiens, UniProt Q99581 1-238); settings: protein: recombinant; tags: N-terminal GST; dsDNA, one strand shown
# T1 sequence: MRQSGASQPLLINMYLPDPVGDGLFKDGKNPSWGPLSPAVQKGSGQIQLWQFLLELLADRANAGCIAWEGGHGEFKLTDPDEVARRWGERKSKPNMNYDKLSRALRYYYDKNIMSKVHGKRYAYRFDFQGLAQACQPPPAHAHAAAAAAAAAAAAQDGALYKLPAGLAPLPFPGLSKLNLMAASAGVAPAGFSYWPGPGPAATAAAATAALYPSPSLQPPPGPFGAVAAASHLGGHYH
# Method in brief: (§1)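 GST fusions of human transcription factors were expressed in yeast and captured with glutathione beads. Once given DNA barcodes and pooled alongside a tag-only sample, they were incubated for 30 min at room temperature with 200 nmole of a random double-stranded 16-mer DNA library in Tris/NaCl/DTT/glycerol buffer, then washed, crosslinked (0.1% formaldehyde), proximity-ligated, PCR-amplified and sequenced on an Illumina NextSeq500. The binding signal of each hexamer is its read frequency for a factor divided by its frequency for the tag-only sample.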
# ETV5 = ETV5 (Homo sapiens, UniProt P41161 1-510); settings: protein: recombinant; tags: N-terminal GST; dsDNA, one strand shown
# Method in brief: as §1
# HSF1 = HSF1 (Homo sapiens, UniProt Q00613 1-529); settings: protein: recombinant; tags: N-terminal GST; chain copies: 3; dsDNA, one strand shown
# Method in brief: as §1
# SPIC = biological target: T2, SPIC (Homo sapiens, UniProt Q8N5J4 1-248); settings: protein: recombinant; tags: N-terminal GST; dsDNA, one strand shown
# T2 sequence: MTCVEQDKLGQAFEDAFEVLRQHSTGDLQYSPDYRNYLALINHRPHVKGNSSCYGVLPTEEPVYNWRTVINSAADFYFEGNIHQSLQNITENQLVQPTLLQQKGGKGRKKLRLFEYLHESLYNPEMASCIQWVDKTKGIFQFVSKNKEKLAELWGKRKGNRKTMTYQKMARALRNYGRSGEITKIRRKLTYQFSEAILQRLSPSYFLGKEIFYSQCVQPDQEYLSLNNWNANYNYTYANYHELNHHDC
# Method in brief: as §1
# ELF4 = ELF4 (Homo sapiens, UniProt Q99607 1-663); settings: protein: recombinant; tags: N-terminal GST; dsDNA, one strand shown
# Method in brief: as §1
# ELK4 = biological target: T3, ELK4 (Homo sapiens, UniProt P28324-2 1-405); settings: protein: recombinant; tags: N-terminal GST; dsDNA, one strand shown
# T3 sequence: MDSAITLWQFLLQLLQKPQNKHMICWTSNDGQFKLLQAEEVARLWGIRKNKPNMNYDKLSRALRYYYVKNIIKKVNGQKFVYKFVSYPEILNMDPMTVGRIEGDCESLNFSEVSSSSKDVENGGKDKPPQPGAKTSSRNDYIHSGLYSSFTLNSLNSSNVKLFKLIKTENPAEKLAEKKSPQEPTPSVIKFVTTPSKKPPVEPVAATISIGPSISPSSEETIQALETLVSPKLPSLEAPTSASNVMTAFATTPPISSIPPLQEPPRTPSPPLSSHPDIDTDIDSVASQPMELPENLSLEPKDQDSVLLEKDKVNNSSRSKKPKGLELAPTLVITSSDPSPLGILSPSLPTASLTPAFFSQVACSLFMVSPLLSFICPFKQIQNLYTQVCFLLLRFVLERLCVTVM
# Method in brief: as §1
# ETV2 = biological target: T4, ETV2 (Homo sapiens, UniProt O00321 1-342); settings: protein: recombinant; tags: N-terminal GST; dsDNA, one strand shown
# T4 sequence: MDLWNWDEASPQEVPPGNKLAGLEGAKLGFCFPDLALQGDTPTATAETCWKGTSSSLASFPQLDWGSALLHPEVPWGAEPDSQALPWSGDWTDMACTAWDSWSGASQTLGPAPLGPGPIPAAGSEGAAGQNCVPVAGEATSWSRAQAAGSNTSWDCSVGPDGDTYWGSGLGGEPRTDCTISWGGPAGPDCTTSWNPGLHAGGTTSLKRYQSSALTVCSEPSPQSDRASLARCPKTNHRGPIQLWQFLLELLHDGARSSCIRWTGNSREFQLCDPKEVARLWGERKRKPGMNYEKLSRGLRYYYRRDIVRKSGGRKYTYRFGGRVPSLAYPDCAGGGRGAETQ
# Method in brief: as §1
# ELF3 = biological target: T5, ELF3 (Homo sapiens, UniProt P78545 1-371); settings: protein: recombinant; tags: N-terminal GST; dsDNA, one strand shown
# T5 sequence: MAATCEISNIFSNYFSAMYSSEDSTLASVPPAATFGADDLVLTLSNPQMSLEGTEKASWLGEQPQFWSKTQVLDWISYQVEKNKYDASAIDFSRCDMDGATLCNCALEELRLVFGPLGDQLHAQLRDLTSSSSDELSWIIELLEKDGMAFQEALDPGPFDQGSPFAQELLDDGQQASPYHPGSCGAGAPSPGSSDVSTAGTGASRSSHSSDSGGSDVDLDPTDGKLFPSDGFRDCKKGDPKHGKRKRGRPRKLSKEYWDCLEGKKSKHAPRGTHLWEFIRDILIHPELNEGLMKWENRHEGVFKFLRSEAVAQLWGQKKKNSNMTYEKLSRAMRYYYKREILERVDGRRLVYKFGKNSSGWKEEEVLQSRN
# Method in brief: as §1
# ETV1 = ETV1 (Homo sapiens, UniProt P50549 1-477); settings: protein: recombinant; tags: N-terminal GST; dsDNA, one strand shown
# Method in brief: as §1
# Sequence of ETV1 (P50549 whole entry): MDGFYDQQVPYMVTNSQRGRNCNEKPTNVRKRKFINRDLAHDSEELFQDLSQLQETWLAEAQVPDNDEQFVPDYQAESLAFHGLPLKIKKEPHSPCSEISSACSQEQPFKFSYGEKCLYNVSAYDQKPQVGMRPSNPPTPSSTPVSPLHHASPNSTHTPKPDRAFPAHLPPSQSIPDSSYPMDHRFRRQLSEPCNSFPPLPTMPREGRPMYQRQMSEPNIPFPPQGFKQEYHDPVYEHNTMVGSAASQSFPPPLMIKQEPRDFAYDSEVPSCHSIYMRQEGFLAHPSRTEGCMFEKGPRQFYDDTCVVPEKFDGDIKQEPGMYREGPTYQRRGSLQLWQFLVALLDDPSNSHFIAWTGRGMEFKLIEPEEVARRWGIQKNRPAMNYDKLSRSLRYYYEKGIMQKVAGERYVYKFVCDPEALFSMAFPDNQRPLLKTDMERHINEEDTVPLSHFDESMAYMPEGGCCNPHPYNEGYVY
# Sequence of ELF4 (Q99607 whole entry): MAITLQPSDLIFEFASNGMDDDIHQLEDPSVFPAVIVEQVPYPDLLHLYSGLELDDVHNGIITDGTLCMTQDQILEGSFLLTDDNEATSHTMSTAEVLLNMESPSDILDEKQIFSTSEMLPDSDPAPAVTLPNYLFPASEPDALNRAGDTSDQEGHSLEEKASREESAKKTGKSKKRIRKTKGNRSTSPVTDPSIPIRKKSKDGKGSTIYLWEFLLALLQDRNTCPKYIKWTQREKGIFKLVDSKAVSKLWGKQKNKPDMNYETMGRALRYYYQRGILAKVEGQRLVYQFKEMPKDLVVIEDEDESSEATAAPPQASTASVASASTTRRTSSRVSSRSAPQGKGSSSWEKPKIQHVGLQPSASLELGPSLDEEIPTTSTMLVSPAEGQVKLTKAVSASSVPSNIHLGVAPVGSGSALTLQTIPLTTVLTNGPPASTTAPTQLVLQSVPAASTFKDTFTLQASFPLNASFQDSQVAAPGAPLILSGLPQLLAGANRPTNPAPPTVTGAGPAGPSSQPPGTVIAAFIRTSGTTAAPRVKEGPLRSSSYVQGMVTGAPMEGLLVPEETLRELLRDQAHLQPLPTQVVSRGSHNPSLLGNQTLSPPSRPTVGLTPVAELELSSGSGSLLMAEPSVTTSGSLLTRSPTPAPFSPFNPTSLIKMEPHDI
# Sequence of HSF1 (Q00613 whole entry): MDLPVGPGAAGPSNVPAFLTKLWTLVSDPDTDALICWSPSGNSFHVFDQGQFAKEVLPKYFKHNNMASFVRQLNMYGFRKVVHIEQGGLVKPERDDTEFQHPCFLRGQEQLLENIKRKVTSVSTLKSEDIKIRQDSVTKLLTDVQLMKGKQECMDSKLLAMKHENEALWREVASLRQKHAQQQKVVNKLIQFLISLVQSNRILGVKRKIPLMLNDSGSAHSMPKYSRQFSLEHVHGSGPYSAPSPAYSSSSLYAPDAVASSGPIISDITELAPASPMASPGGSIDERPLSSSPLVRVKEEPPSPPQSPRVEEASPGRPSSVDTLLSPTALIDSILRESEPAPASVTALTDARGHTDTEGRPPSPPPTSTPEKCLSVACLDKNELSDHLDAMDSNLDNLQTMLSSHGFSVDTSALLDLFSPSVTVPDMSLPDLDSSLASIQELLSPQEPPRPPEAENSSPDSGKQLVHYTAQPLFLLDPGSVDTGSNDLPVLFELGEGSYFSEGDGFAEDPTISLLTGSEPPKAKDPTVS
# Sequence of ETV5 (P41161 whole entry): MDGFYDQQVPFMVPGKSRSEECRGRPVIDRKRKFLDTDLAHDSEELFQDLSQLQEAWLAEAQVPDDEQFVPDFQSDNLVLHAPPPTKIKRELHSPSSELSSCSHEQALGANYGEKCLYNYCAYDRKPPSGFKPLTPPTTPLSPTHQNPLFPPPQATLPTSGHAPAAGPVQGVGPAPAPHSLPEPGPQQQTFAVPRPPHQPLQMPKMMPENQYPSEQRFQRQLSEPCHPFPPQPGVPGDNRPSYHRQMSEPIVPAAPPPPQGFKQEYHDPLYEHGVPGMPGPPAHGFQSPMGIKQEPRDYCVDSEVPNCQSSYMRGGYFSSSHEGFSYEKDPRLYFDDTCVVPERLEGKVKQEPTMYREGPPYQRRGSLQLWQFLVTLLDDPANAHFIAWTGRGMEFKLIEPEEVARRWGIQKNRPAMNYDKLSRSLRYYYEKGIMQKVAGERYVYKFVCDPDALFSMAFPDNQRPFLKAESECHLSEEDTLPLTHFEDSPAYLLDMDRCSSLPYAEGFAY
sequence,measurement,setting,value
GGATCC,binding signal,FEV,"1.16 fold enrichment (6-mer frequency, TF over GST control)"
same,binding signal,ETV5,"1.17 fold enrichment (6-mer frequency, TF over GST control)"
same,binding signal,HSF1,"1.04 fold enrichment (6-mer frequency, TF over GST control)"
same,binding signal,SPIC,"1.13 fold enrichment (6-mer frequency, TF over GST control)"
same,binding signal,ELF4,"1.13 fold enrichment (6-mer frequency, TF over GST control)"
same,binding signal,ELK4,"1.05 fold enrichment (6-mer frequency, TF over GST control)"
same,binding signal,ETV2,"1.29 fold enrichment (6-mer frequency, TF over GST control)"
same,binding signal,ELF3,"1.29 fold enrichment (6-mer frequency, TF over GST control)"
same,binding signal,ETV1,"1.14 fold enrichment (6-mer frequency, TF over GST control)"
